For 40 compounds, Potency results are on record in PubChem BioAssay (Tox21).

“And” between values parts separate entries of the source, which are not always exact repeats. Equal entries are not always repeated. Records with an inconclusive call do not appear. Where a call stands in place of a potency, no number is given. More than one record can exist for a structure, and the calls need not agree. The source made the active and inactive calls. Calls come from the whole dose curve; as a rule, active = well fitted cell-killing curve with a large enough effect in the repeat runs; inconclusive = weak or mixed curves; inactive = flat fitted curve, though single readings scatter.
Potency is the fitted concentration of half-maximal effect.

This test is described as follows: qHTS assay to identify small molecule antagonists of the estrogen receptor beta (ER-beta) signaling pathway - cell viability counter screen (AID 1259382). Note: nearly all actives have a fitted effect of over 55% in size. Particulars: ER-beta-UAS-bla HEK293T viability, CellTiter-Glo luminescence, 16 h; series mostly up to 92.4 µM. An excerpt:
U.S. Tox21 Program National Center for Advancing Translational Sciences [NCATS] NIH Chemical Genomics Center [NCGC] U.S. Environmental Protection Agency [EPA] National Institutes of Environmental Health Sciences [NIEHS] National Toxicology Program [NTP] U.S. Food and Drug Administration [FDA] Tox21 Assay Overview: Estrogen receptor (ER), a nuclear hormone receptor, plays an important role in development, metabolic homeostasis and reproduction. Two subtypes of ER, ER-alpha and ER-beta, have similar expression patterns with some uniqueness in both types. Endocrine disrupting chemicals (EDCs) and their interactions with steroid hormone receptors like ER causes disruption of normal endocrine function. To identify the compounds that inhibit ER signaling, an ER-beta-UAS-bla GripTite cell line (Life Technologies, Madison, WI, USA) containing a beta-lactamase reporter gene under the control of an UAS response element was used to screen Tox21 10K compound library. The cytotoxicity of the Tox21 compound library against the ER-beta-bla cell line was tested in parallel by measuring the cell viability using CellTiter-Glo assay in the same wells.
Tox21 Assay Protocol Summary: ER-beta-UAS-bla HEK293T cells were dispensed at 2,000 cells/4 uL of assay medium containing 2% charcoal stripped FBS per well into black wall/clear-bottom 1536-well plates using a Multidrop Combi (ThermoFisher Scientific, Waltham, MA) dispenser. After the assay plates were incubated at a 37C and 5% CO2 for 6 hr, 23 nL of compounds dissolved in DMSO, positive controls or DMSO only was transferred to the assay plate by a Pintool station (Kalypsys, San Diego, CA), followed by addition of 1 uL (1nM as final concentration) of 17-beta-estradiol (E2) in assay medium using a Flying Reagent Dispenser (FRD, Aurora Discovery, San Diego, CA). The plates were incubated at 37C and 5% CO2 for 16 hr. Then 1 uL of LiveBLAzer B/G FRET substrate was added using a Flying Reagent Dispenser, the plates were incubated at room temperature for 2 hours, and fluorescence intensity was measured by an Envision plate reader (PerkinElmer, Shelton, CT). For cell viability readout that measures cytotoxicity, 4 uL/well of CellTiter-Glo reagent was added into the assay plates using a FRD. After 30 min incubation at room temperature, the luminescence intensity in the plates was measured using a ViewLux (PerkinElmer) plate reader.
On the technique in general: qHTS replaces the single test concentration by a dilution series.
Regarding `OC(c1ccc(Cl)cc1)(c1ccc(Cl)cc1)C(Cl)(Cl)Cl`, the Potency entry is “inactive”. Consider `Cc1cc(C)c(C2=C(OC(=O)CC(C)(C)C)C3(CCCC3)OC2=O)c(C)c1`, for which the Potency result is “inactive”.

As to `CC(=O)[O-].CC(=O)[O-].O.O.[Cd+2]`, the Potency is 53.7 µM (active). For `Cc1cccc(OP(=O)(Oc2cccc(C)c2)Oc2cccc(C)c2)c1`, the Potency result is “inactive”. As for `CCOCn1c(-c2ccc(Cl)cc2)c(C#N)c(Br)c1C(F)(F)F`, the Potency is 34.4 µM (active). With `CC(C)OS(C)(=O)=O` the entry was “inactive”; with `C[C@]12CC[C@@H]3c4ccc(OC(=O)N(CCCl)CCCl)cc4CC[C@H]3[C@@H]1CC[C@@H]2O`, “inactive”; with `CCCCN(CCCC)C(=S)[S-].CCCCN(CCCC)C(=S)[S-].[Zn+2]`, 30.6 µM (active). As for `COC(=O)N(C(=O)N1CO[C@@]2(C(=O)OC)Cc3cc(Cl)ccc3C2=N1)c1ccc(OC(F)(F)F)cc1`, the entry is “inactive”; as for `[CH3][Hg][Cl]`, “inactive”; as for `CC(=O)O[C@H]1CC[C@@]2(C)C(=CC[C@@H]3[C@@H]2CC[C@]2(C)C(=O)CC[C@@H]32)C1`, “inactive”.

Turning to `ClC1=C(Cl)C2(Cl)C3C(Cl)C=CC3C1(Cl)C2(Cl)Cl` (stereo not given), the Potency result was “inactive”. As for `Clc1ccc(Oc2ccccc2)cc1`, the entry is “inactive”; as for `Clc1ccc(COC(Cn2ccnc2)c2ccc(Cl)cc2Cl)cc1` (stereo not given), 50.8 µM (active) and 27.2 µM (active) and 26.6 µM (active).

As for `CC(=O)Nc1ccc2c(c1)Cc1ccccc1-2`, the Potency entry was “inactive”. As for `COc1cc(C=O)cc2c1[C@H](COC(N)=O)[C@]1(OC(C)=O)ON2C[C@H]2[C@@H]1N2C(C)=O`, the entry is “inactive”.

In the case of `O=C(O)C1C2CCC(O2)C1C(=O)O` (stereo not given), the Potency entry was “inactive”. On to `Oc1ccc(C(c2ccc(O)cc2)(C(F)(F)F)C(F)(F)F)cc1`, for which the Potency is 60.8 µM (active) and inactive. On to `O=[N+]([O-])O.O=[N+]([O-])O.[Cd]`, for which the Potency was 54.5 µM (active). As for `CCOP(=S)(OCC)SCS(=O)(=O)C(C)(C)C`, the entry is “inactive”. With `[Hg+2].[I-].[I-]` the figure was 6.86 µM (active); with `Oc1c(Br)c(Br)c(Br)c(Br)c1Br`, “inactive”; with `O=c1[nH]c2ccccc2n1C1CCN(CCCC(c2ccc(F)cc2)c2ccc(F)cc2)CC1`, 30.6 µM (active) and 29.8 µM (active). Consider `CN(C)[C@@H]1C(=O)C(C(N)=O)=C(O)[C@@]2(O)C(=O)C3=C(O)c4c(O)ccc(Cl)c4[C@@](C)(O)[C@H]3C[C@@H]12`, for which the Potency entry is “inactive”. As to `CCOC(=O)OC1=C(c2cc(C)ccc2C)C(=O)NC12CCC(OC)CC2` (stereo not given), the Potency result is “inactive”. With `C[As+](C)(C)CC(=O)[O-]` the entry was “inactive”; with `[Cl][Sb]([Cl])[Cl]`, “inactive”. Regarding `c1ccc2c(c1)OCC(C1=NCCN1)O2` (stereo not given), the Potency entry was “inactive”. With `C1CCC2CCCCC2C1` (stereo not given) the entry was “inactive”; with `CCCCCCCCCCCCCCCC[N+](C)(C)C`, 23.5 µM (active) and 54.5 µM (active) and 23.7 µM (active); with `C=CC(=O)OCC(COC(=O)C=C)(COC(=O)C=C)COC(=O)C=C`, 9.69 µM (active).

Consider `O=C(CCCN1CCC2(CC1)C(=O)NCN2c1ccccc1)c1ccc(F)cc1`, for which the Potency result was “inactive”. As to `ClC(Cl)=C(c1ccc(Cl)cc1)c1ccc(Cl)cc1`, the Potency result was “inactive”. With `CCCCCCCCCCCCCN1CC(C)OC(C)C1` (stereo not given) the entry was “inactive”; with `COP(=O)(CCC(=O)NCO)OC`, “inactive”. As for `CC(=O)c1ccc(-c2ccccc2)cc1`, the entry is “inactive”; as for `BrC(Br)Br`, “inactive”.

As for `CCS(=O)(=O)c1cccnc1S(=O)(=O)NC(=O)Nc1nc(OC)cc(OC)n1`, the Potency entry is “inactive”. In the case of `O=C1C=CC(=O)c2ccccc21`, the Potency is 27.3 µM (active).

With `COP(=O)(OC)SCn1c(=O)oc2cc(Cl)cnc21`, the Potency entry was “inactive”.
